Laboratory results as given in PubChem BioAssay.

biological target: Carbonic anhydrase 2 (Homo sapiens) (UniProt P00918); test: CAII small-molecule binders, profiling panel, biochemical, small-molecule microarray, Alexa647-labelled CAII (AID 1122); settings: CAII-A647 binding fluorescence, higher = more signal

SMILES	composite z-score
O=C1[C@H]2[C@H]3[C@H](O)[C@H](O)CC(=NOC[C@@H](O)COCc4ccco4)[C@@H]3CC[C@H]2C(=O)N1C1CCCCC1	0.057
CC(CCC(=O)OC[C@H]1O[C@H](C#Cc2ccccc2)C=C[C@@H]1Oc1ccc(C)cc1)=NO[C@H](C)c1cn([C@@H]2COC[C@H]2O)nn1	-0.129
C[C@H]1CC[C@H]2C(=O)N[C@H](Cc3ccccc3)C(=O)N2[C@@H]1c1ccccc1	-0.0975
CC(=O)OC[C@H]1O[C@H](CC=NO[C@H](C)c2cn([C@@H]3COC[C@H]3O)nn2)C=C[C@@H]1OC(C)=O	-0.0556
O=C1CCCC=C1C(O)COCc1ccccc1 (centres undefined)	-0.213
COc1ccc(COC(=O)NN=C2C[C@@H](O)[C@@H](O)[C@@H]3[C@@H]4C(=O)N(C5CCCCC5)C(=O)[C@@H]4CC[C@@H]23)cc1	-0.143
COC(=O)CC=C[C@@H](C)[C@@H](C=NOC[C@@H](O)COCc1ccco1)OC	-0.134
O=C1[C@H]2[C@H]3[C@H](O)[C@H](O)CC(=NO[C@@H]4O[C@H](CO)[C@@H](O)[C@H](O)[C@H]4O)[C@@H]3CC[C@H]2C(=O)N1C[C@@H]1CCCO1	0.212
O=C1[C@H]2[C@H]3[C@H](O)[C@H](O)CC(=NOC[C@@H](O)COCc4ccco4)[C@@H]3CC[C@H]2C(=O)N1Cc1ccccc1	0.552
CCOC(=O)[C@H](Cc1ccccc1)NC(=O)CCC1CC(OC(=O)NCCc2ccc(F)cc2)CC2(CCCC(COC(=O)NCc3cccc(C(F)(F)F)c3)O2)O1 (some centres undefined)	0.499
O=C1C=C[C@@H](O)[C@@H]2[C@@H]3C(=O)N(C4CCCCC4)C(=O)[C@@H]3CC[C@@H]12	0.143
CCN1C(=O)[C@H]2[C@@H]3C(=CC[C@H]2C1=O)C(=O)[C@H]1O[C@H]1[C@H]3O	-0.156
CCOC(=O)[C@H](Cc1ccccc1)NC(=O)CCC1CC(OC(=O)NCc2ccc3c(c2)OCO3)CC2(CCCC(COC(=O)NCCOc3ccccc3)O2)O1 (some centres undefined)	0.109
CCN1C(=O)[C@H]2[C@H]3[C@H](O)[C@H](O)CC(=NO[C@H](C)c4cn([C@H](CO)Cc5ccccc5)nn4)[C@@H]3CC[C@H]2C1=O	0.412
COC(OC)[C@@H](C)[C@H](OC)[C@@H](C)[C@H](OC)c1ccccc1	-0.552
CO[C@@H]1COC(=O)[C@H](CCSC)NC(=O)CC=C[C@@H](C)COC(=O)[C@@H]2CCCN2C(=O)CC=C[C@H]1C	-0.291
CC(C)=NO[C@H](C)c1cn([C@@H]2COC[C@H]2O)nn1	0.0793
CC(C)=NOC(C)CN1CCCc2nc(C)c(C)cc21 (centres undefined)	0.449
CC#CCOCCC=C1c2ccccc2[C@@H](OC)[C@@H]1C	0.336
O=C1[C@H]2[C@H]3[C@H](O)[C@H](O)CC(=NO[C@@H]4O[C@H](CO)[C@@H](O)[C@H](O)[C@H]4O)[C@H]3CC[C@H]2C(=O)N1C[C@@H]1CCCO1	-0.408
O=C1C[C@H](c2ccccc2)[C@H](c2ccc(Br)cc2)O1	-0.202
CO[C@H]1COC(=O)CC=C[C@@H](C)COC(=O)[C@H]2CCCN2C(=O)CC=C[C@H]1C	-0.516
O=C(NN=C1C[C@@H](O)[C@@H](O)[C@@H]2[C@@H]3C(=O)N(Cc4ccccc4)C(=O)[C@@H]3CC[C@H]12)OCc1ccccc1	-0.253

system: not listed separately; test: COS7 lysate on small-molecule microarray, probe aHis, 635 nm (AID 1123); settings: COS7 cell lysate, fluorescence, higher = more signal;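 note: z-score combines 667nm fluorescence intensity with signal-to-noise per printed compound spot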

SMILES	composite z-score
CON=C(C)CCN1CCCCc2nc(C)c(C)cc21	-0.0845
CCOC(=O)[C@H](Cc1ccccc1)NC(=O)CCC1CC(OC(=O)NCc2cccc3ccccc23)CC2(CCCC(COC(=O)NCC3CCCCC3)O2)O1 (some centres undefined)	0.745
CO[C@H]1COC(=O)CCC[C@H](C)[C@@H](OC)COC(=O)CC=C[C@@H]1C	-0.378
C[C@H]1C=CCC(=O)OC[C@H](C)C(=O)N2CCC[C@H]2C(=O)OC1	-0.802
CC(=O)OC[C@H]1O[C@H](CCON=C(C)C)C=C[C@@H]1OC(C)=O	-0.308
CC(C)[C@@H](OCc1ccccc1)[C@H](C)C=NO[C@@H](C)c1cn([C@H](CO)Cc2ccccc2)nn1	-0.205
O=C1C2=CC[C@H]3C(=O)N(C4CCCCC4)C(=O)[C@H]3[C@H]2[C@H](O)[C@@H]2O[C@H]12	-0.888
CC(C)(C)N1C(=O)[C@H]2[C@H]3[C@H](O)[C@H](O)CC(=NNC(=O)OCc4ccccc4)[C@H]3CC[C@H]2C1=O	0.447
CC(C)(C)N1C(=O)[C@H]2[C@H]3[C@H](O)[C@H](O)CC(=NNC(=O)OCc4ccccc4)[C@@H]3CC[C@H]2C1=O	0.728
O=C1C2=CC[C@H]3C(=O)N(C[C@@H]4CCCO4)C(=O)[C@H]3[C@H]2[C@H](O)[C@@H]2O[C@H]12	-0.534
CO[C@@H]1C=CCC(=O)N[C@@H](C)C(=O)OC[C@@H](NS(=O)(=O)c2ccc(C)cc2)[C@H](C)C=CCC(=O)OC[C@H]1C	-0.971
C[C@@H]1CC[C@@H](C(=O)O)N[C@H]1c1cccc(N2CCOCC2)c1	0.531
CO[C@@H]1COC(=O)[C@@H]2CCCN2C(=O)[C@@H](C)COC(=O)CCC[C@H]1C	0.0072
O=C1[C@H]2[C@H]3[C@H](O)[C@H](O)CC(=NOC[C@@H](O)COCc4ccco4)[C@@H]3CC[C@H]2C(=O)N1C1CCCCC1	-0.39
CC(CCC(=O)OC[C@H]1O[C@H](C#Cc2ccccc2)C=C[C@@H]1Oc1ccc(C)cc1)=NO[C@H](C)c1cn([C@@H]2COC[C@H]2O)nn1	-0.235
C[C@H]1CC[C@H]2C(=O)N[C@H](Cc3ccccc3)C(=O)N2[C@@H]1c1ccccc1	-0.227
CC(=O)OC[C@H]1O[C@H](CC=NO[C@H](C)c2cn([C@@H]3COC[C@H]3O)nn2)C=C[C@@H]1OC(C)=O	-0.426
O=C1CCCC=C1C(O)COCc1ccccc1 (centres undefined)	0.428

SMILES	composite z-score
COc1ccc(COC(=O)NN=C2C[C@@H](O)[C@@H](O)[C@@H]3[C@@H]4C(=O)N(C5CCCCC5)C(=O)[C@@H]4CC[C@@H]23)cc1	0.0678
COC(=O)CC=C[C@@H](C)[C@@H](C=NOC[C@@H](O)COCc1ccco1)OC	-0.452
O=C1[C@H]2[C@H]3[C@H](O)[C@H](O)CC(=NO[C@@H]4O[C@H](CO)[C@@H](O)[C@H](O)[C@H]4O)[C@@H]3CC[C@H]2C(=O)N1C[C@@H]1CCCO1	0.146
O=C1[C@H]2[C@H]3[C@H](O)[C@H](O)CC(=NOC[C@@H](O)COCc4ccco4)[C@@H]3CC[C@H]2C(=O)N1Cc1ccccc1	0.654
CCOC(=O)[C@H](Cc1ccccc1)NC(=O)CCC1CC(OC(=O)NCCc2ccc(F)cc2)CC2(CCCC(COC(=O)NCc3cccc(C(F)(F)F)c3)O2)O1 (some centres undefined)	2.08
O=C1C=C[C@@H](O)[C@@H]2[C@@H]3C(=O)N(C4CCCCC4)C(=O)[C@@H]3CC[C@@H]12	0.214
CCN1C(=O)[C@H]2[C@@H]3C(=CC[C@H]2C1=O)C(=O)[C@H]1O[C@H]1[C@H]3O	0.141
CCOC(=O)[C@H](Cc1ccccc1)NC(=O)CCC1CC(OC(=O)NCc2ccc3c(c2)OCO3)CC2(CCCC(COC(=O)NCCOc3ccccc3)O2)O1 (some centres undefined)	1.52
CCN1C(=O)[C@H]2[C@H]3[C@H](O)[C@H](O)CC(=NO[C@H](C)c4cn([C@H](CO)Cc5ccccc5)nn4)[C@@H]3CC[C@H]2C1=O	0.785
COC(OC)[C@@H](C)[C@H](OC)[C@@H](C)[C@H](OC)c1ccccc1	-0.729
CO[C@@H]1COC(=O)[C@H](CCSC)NC(=O)CC=C[C@@H](C)COC(=O)[C@@H]2CCCN2C(=O)CC=C[C@H]1C	-0.462
CC(C)=NO[C@H](C)c1cn([C@@H]2COC[C@H]2O)nn1	0.0027
CC(C)=NOC(C)CN1CCCc2nc(C)c(C)cc21 (centres undefined)	1.31
CC#CCOCCC=C1c2ccccc2[C@@H](OC)[C@@H]1C	-0.336
O=C1[C@H]2[C@H]3[C@H](O)[C@H](O)CC(=NO[C@@H]4O[C@H](CO)[C@@H](O)[C@H](O)[C@H]4O)[C@H]3CC[C@H]2C(=O)N1C[C@@H]1CCCO1	-0.686
O=C1C[C@H](c2ccccc2)[C@H](c2ccc(Br)cc2)O1	-0.652
CO[C@H]1COC(=O)CC=C[C@@H](C)COC(=O)[C@H]2CCCN2C(=O)CC=C[C@H]1C	-0.916
O=C(NN=C1C[C@@H](O)[C@@H](O)[C@@H]2[C@@H]3C(=O)N(Cc4ccccc4)C(=O)[C@@H]3CC[C@H]12)OCc1ccccc1	-0.771
